Reference: PMC7862700, “An all-to-all approach to the identification of sequence-specific readers for epigenetic DNA modifications on cytosine”

What follows are sequences tested against T1, ETV2 (Homo sapiens, UniProt O00321 1-342) (assay: DAPPL (digital affinity profiling via proximity ligation, sequencing); 10 mM Tris-HCl pH 7.5, 50 mM NaCl, 1 mM DTT, 4% glycerol, room temperature, 30 min; GST-TFs on glutathione beads, 16-mer random dsDNA library, 0.1% formaldehyde crosslink after washing; high values mean tight binding). Settings: protein: recombinant; tags: N-terminal GST; dsDNA, one strand shown.
T1 sequence: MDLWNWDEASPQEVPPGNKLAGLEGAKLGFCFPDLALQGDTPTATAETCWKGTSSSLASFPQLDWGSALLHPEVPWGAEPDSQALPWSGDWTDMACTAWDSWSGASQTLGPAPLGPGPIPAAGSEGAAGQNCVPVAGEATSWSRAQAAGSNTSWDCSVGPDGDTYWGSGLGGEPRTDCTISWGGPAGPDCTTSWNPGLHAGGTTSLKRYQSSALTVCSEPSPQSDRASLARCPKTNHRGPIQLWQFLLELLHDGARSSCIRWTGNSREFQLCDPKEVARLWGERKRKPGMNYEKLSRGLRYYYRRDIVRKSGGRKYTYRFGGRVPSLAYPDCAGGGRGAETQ
Procedure, shortened: (§1)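 The binding signal reported is, for every hexamer, its read frequency for a factor over its read frequency for the tag-only sample. Reads came from pools of yeast-expressed, GST-fused human transcription factors on glutathione beads, barcoded with DNA and mixed with that sample, which were incubated with 200 nmole of a random double-stranded 16-mer DNA library in Tris/NaCl/DTT/glycerol buffer at room temperature for 30 min. After washing, the pools were crosslinked with 0.1% formaldehyde, proximity-ligated with BsaI/T4 ligase for 1 h at 37 °C, PCR-amplified and sequenced on an Illumina NextSeq500.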
With GTCTGG the binding signal was 1.02 fold enrichment (6-mer frequency, TF over GST control). In the case of TTAGAG, the binding signal is reported as 1.01 fold enrichment (6-mer frequency, TF over GST control). In the case of GGCTTT, the binding signal is reported as 1.15 fold enrichment (6-mer frequency, TF over GST control). TTTAGA was tested, and the binding signal was 1.12 fold enrichment (6-mer frequency, TF over GST control). For TTCAGA, the binding signal was 1.08 fold enrichment (6-mer frequency, TF over GST control).

Each sequence was assayed against T2, ELF3 (Homo sapiens, UniProt P78545 1-371) in the same assay as above. Settings: protein: recombinant; tags: N-terminal GST; dsDNA, one strand shown.
T2 sequence: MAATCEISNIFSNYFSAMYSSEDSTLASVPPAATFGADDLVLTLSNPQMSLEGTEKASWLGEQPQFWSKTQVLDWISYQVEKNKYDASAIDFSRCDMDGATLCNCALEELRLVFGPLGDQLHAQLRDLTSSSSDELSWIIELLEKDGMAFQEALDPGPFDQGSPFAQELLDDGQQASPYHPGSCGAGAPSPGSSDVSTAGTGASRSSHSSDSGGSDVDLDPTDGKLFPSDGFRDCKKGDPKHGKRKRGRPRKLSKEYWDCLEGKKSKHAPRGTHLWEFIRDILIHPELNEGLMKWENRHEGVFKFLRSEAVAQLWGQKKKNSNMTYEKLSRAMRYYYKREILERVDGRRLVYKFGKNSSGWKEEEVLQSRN
Procedure, shortened: as §1
In the case of TACGAG, the binding signal is reported as 1.02 fold enrichment (6-mer frequency, TF over GST control). TTAGGA was tested, and the binding signal was 1.02 fold enrichment (6-mer frequency, TF over GST control). For AGCATA, the binding signal was 1.01 fold enrichment (6-mer frequency, TF over GST control). For CGGATT, the binding signal was 1.01 fold enrichment (6-mer frequency, TF over GST control). AGAATG was tested, and the binding signal was 1.05 fold enrichment (6-mer frequency, TF over GST control). For GGTTAA, the binding signal was 1.03 fold enrichment (6-mer frequency, TF over GST control). With GTAGAA the binding signal was 1.06 fold enrichment (6-mer frequency, TF over GST control). For GCGATT, the binding signal was 1.04 fold enrichment (6-mer frequency, TF over GST control).

What follows are sequences tested against CRX (Homo sapiens, UniProt O43186 1-299) in the same assay as above. Settings: protein: recombinant; tags: N-terminal GST; dsDNA, one strand shown.
Sequence of CRX (O43186 whole entry): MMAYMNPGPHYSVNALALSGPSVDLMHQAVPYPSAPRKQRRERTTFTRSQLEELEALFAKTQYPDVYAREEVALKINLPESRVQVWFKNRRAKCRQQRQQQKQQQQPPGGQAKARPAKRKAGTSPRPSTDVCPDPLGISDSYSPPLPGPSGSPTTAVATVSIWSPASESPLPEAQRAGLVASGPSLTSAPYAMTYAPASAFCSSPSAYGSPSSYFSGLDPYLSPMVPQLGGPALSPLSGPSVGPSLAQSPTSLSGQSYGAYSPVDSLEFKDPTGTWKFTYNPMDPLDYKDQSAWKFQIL
Procedure, shortened: as §1
TAAGAG was tested, and the binding signal was 1.46 fold enrichment (6-mer frequency, TF over GST control). For GGGATT, the binding signal was 2.71 fold enrichment (6-mer frequency, TF over GST control). In the case of TACGAG, the binding signal is reported as 1.05 fold enrichment (6-mer frequency, TF over GST control). In the case of AATCGT, the binding signal is reported as 1.15 fold enrichment (6-mer frequency, TF over GST control). With ACCAGA the binding signal was 1.06 fold enrichment (6-mer frequency, TF over GST control). With GGATCA the binding signal was 1.53 fold enrichment (6-mer frequency, TF over GST control). For AGATCA, the binding signal was 1.31 fold enrichment (6-mer frequency, TF over GST control). For TAAGAC, the binding signal was 1.72 fold enrichment (6-mer frequency, TF over GST control). ATCAAG was tested, and the binding signal was 1.19 fold enrichment (6-mer frequency, TF over GST control). TTAGGA was tested, and the binding signal was 1.77 fold enrichment (6-mer frequency, TF over GST control). CGGATT was tested, and the binding signal was 2.48 fold enrichment (6-mer frequency, TF over GST control). With CGAGAT the binding signal was 1.27 fold enrichment (6-mer frequency, TF over GST control). In the case of AGAATG, the binding signal is reported as 1.09 fold enrichment (6-mer frequency, TF over GST control). GAGATT was tested, and the binding signal was 1.57 fold enrichment (6-mer frequency, TF over GST control). ATCCAG was tested, and the binding signal was 1.29 fold enrichment (6-mer frequency, TF over GST control). In the case of GGTTAA, the binding signal is reported as 1.31 fold enrichment (6-mer frequency, TF over GST control). In the case of CAGATC, the binding signal is reported as 1.13 fold enrichment (6-mer frequency, TF over GST control). In the case of GGATAA, the binding signal is reported as 1.75 fold enrichment (6-mer frequency, TF over GST control). GCATTA was tested, and the binding signal was 1.64 fold enrichment (6-mer frequency, TF over GST control). For AGACTA, the binding signal was 1.02 fold enrichment (6-mer frequency, TF over GST control). In the case of TTAGAG, the binding signal is reported as 1.77 fold enrichment (6-mer frequency, TF over GST control). For GGCTTT, the binding signal was 1.47 fold enrichment (6-mer frequency, TF over GST control). For AGAATC, the binding signal was 1.21 fold enrichment (6-mer frequency, TF over GST control). With TTTAGA the binding signal was 1.59 fold enrichment (6-mer frequency, TF over GST control). With TCGTAA the binding signal was 1.15 fold enrichment (6-mer frequency, TF over GST control). With AGATTG the binding signal was 1.06 fold enrichment (6-mer frequency, TF over GST control). GCGATT was tested, and the binding signal was 1.51 fold enrichment (6-mer frequency, TF over GST control). With TTCAGA the binding signal was 1.03 fold enrichment (6-mer frequency, TF over GST control). With TTAGAC the binding signal was 1.44 fold enrichment (6-mer frequency, TF over GST control). In the case of ATTAGA, the binding signal is reported as 1.95 fold enrichment (6-mer frequency, TF over GST control). For GATCTG, the binding signal was 1.09 fold enrichment (6-mer frequency, TF over GST control). With TCCAGA the binding signal was 1.5 fold enrichment (6-mer frequency, TF over GST control).

Each sequence was assayed against T3, ETV3L (Homo sapiens, UniProt Q6ZN32 1-361) in the same assay as above. Settings: protein: recombinant; tags: N-terminal GST; dsDNA, one strand shown.
T3 sequence: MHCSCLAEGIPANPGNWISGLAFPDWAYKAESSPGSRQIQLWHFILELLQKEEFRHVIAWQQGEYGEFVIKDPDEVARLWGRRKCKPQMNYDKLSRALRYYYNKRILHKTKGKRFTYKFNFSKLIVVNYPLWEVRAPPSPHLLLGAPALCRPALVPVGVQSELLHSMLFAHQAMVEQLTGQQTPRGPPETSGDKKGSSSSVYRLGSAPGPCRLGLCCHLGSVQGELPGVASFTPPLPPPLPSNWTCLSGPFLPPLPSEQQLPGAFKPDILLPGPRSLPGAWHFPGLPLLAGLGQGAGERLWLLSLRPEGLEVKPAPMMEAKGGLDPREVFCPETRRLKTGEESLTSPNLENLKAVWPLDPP
Procedure, shortened: as §1
For GAATGG, the binding signal was 1.01 fold enrichment (6-mer frequency, TF over GST control). ATCAAG was tested, and the binding signal was 1.06 fold enrichment (6-mer frequency, TF over GST control). In the case of GGCTTT, the binding signal is reported as 1.03 fold enrichment (6-mer frequency, TF over GST control). For TCGAGT, the binding signal was 1.06 fold enrichment (6-mer frequency, TF over GST control).

The sequences below were run against T4, SPDEF (Homo sapiens, UniProt O95238 1-335) in the same assay as above. Settings: protein: recombinant; tags: N-terminal GST; dsDNA, one strand shown.
T4 sequence: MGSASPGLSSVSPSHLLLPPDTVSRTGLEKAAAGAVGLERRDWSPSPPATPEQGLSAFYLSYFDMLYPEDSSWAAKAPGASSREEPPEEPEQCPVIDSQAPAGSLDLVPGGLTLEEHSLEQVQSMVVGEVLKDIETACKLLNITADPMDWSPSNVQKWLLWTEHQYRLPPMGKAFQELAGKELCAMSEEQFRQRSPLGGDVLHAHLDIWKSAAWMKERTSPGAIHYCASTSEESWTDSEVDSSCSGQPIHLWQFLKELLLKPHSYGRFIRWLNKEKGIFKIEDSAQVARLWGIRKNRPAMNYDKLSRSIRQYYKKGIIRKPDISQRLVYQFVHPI
Procedure, shortened: as §1
With ATCAAG the binding signal was 1.01 fold enrichment (6-mer frequency, TF over GST control). CGGATT was tested, and the binding signal was 1.42 fold enrichment (6-mer frequency, TF over GST control). In the case of CGTCGA, the binding signal is reported as 1.02 fold enrichment (6-mer frequency, TF over GST control). For CAGATC, the binding signal was 1.07 fold enrichment (6-mer frequency, TF over GST control). In the case of GGCTTT, the binding signal is reported as 1 fold enrichment (6-mer frequency, TF over GST control). In the case of TTCAGA, the binding signal is reported as 1.01 fold enrichment (6-mer frequency, TF over GST control).

These sequences were tested against T5, ETV7 (Homo sapiens, UniProt Q9Y603 1-341) in the same assay as above. Settings: protein: recombinant; tags: N-terminal GST; dsDNA, one strand shown.
T5 sequence: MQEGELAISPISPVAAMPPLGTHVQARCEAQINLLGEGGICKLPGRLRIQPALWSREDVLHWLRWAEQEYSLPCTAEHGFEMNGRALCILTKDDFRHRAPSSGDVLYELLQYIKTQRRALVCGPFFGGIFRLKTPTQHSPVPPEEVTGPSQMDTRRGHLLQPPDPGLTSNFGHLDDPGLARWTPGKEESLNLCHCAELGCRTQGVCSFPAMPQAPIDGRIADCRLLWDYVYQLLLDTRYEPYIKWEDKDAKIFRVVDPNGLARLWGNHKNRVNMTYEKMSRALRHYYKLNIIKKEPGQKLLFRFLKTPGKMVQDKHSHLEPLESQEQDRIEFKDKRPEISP
Procedure, shortened: as §1
AGCATA was tested, and the binding signal was 1.01 fold enrichment (6-mer frequency, TF over GST control). With GGCTTT the binding signal was 1.16 fold enrichment (6-mer frequency, TF over GST control). With TTTAGA the binding signal was 1.05 fold enrichment (6-mer frequency, TF over GST control).

What follows are sequences tested against ETV6 (Homo sapiens, UniProt P41212 1-452) in the same assay as above. Settings: protein: recombinant; tags: N-terminal GST; dsDNA, one strand shown.
Sequence of ETV6 (P41212 whole entry): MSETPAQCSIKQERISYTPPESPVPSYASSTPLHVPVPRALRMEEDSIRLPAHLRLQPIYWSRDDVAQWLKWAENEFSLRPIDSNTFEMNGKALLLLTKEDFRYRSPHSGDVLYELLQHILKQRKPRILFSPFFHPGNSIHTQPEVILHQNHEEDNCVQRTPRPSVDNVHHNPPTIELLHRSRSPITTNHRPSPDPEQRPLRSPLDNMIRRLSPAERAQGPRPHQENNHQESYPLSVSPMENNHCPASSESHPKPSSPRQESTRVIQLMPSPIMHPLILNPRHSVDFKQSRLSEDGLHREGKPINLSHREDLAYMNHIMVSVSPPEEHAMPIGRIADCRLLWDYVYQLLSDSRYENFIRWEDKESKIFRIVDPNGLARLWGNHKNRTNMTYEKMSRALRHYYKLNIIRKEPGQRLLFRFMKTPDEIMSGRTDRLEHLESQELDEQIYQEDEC
Procedure, shortened: as §1
GAATGG was tested, and the binding signal was 1.04 fold enrichment (6-mer frequency, TF over GST control). TTAGGA was tested, and the binding signal was 1 fold enrichment (6-mer frequency, TF over GST control). For GGCTTT, the binding signal was 1.06 fold enrichment (6-mer frequency, TF over GST control). In the case of TTTAGA, the binding signal is reported as 1.04 fold enrichment (6-mer frequency, TF over GST control).
